Reference: the supplement of paper PMC12340641
Structures can show the parent of a compound that is named as a salt.

Tests used:
[1] = target: IKZF1 (dCK*-IKZF1 fusion in HEK293FT) (UniProt Q13422); experiment: inhibition of IKZF1 HTRF signal (DMSO = 0%, pomalidomide 10 uM = 100%); higher = lower IKZF1 protein level; details: compound concentration: 5 uM, overnight (~20 h)
Method in brief: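 After overnight treatment at 37 °C with 5 μM compound in single wells, HEK293FT cells (2000/well, 384-well) stably expressing an IKZF1 fusion were lysed for 30 min at room temperature. A commercial HTRF total-IKZF1 antibody kit was incubated with the lysate overnight, and the time-resolved FRET ratio at 665/620 nm was corrected for background. Data are given as percent inhibition of IKZF1 signal relative, on each plate, to vehicle and a reference degrader, set at 0% and 100% respectively.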

HEK293FT dCK*-only = experiment: relative growth in counter assay (no AraC = 100%, AraC + DMSO = 0%); higher = more growth rescue independent of IKZF1; details: compound concentration: 5 uM; AraC concentration: 0.3 uM; overnight pretreatment + 4 days AraC
Method in brief: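 Counter assay in HEK293FT cells expressing dCK* alone (300/well, 384-well). Cells received 5 μM compound 2 h after seeding, then after overnight at 37 °C a nucleoside suicide substrate at 0.3 μM plus medium for 4 days. On day 5, Hoechst 33342-stained nuclei were counted by imaging. Relative growth was normalised per plate to wells without suicide substrate (100%) and substrate plus vehicle (0%).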

HEK293FT dCK*-IKZF1 = experiment: relative growth recovery (pomalidomide 10 uM = 100%, DMSO = 0%); higher = more growth rescue (IKZF1 fusion degradation); details: compound concentration: 5 uM; AraC concentration: 0.3 uM; overnight pretreatment + 4 days AraC
Method in brief: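 Means of duplicates from different days are given for growth recovery, normalised per plate against a reference degrader and vehicle. The reference degrader set the 100% level and vehicle the 0% level. HEK293FT cells stably expressing a deoxycytidine kinase–IKZF1 fusion (300/well, 384-well) received 5 μM compound 2 h after seeding and, after overnight at 37 °C, 0.3 μM of a nucleoside suicide substrate plus medium for 4 days. Nuclei stained with Hoechst 33342 were then counted by whole-well imaging on day 5.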

IKZF1 (dCK*-IKZF1 fusion in HEK293FT), sequence (Q13422 whole entry, looked up, the tested form may be a part): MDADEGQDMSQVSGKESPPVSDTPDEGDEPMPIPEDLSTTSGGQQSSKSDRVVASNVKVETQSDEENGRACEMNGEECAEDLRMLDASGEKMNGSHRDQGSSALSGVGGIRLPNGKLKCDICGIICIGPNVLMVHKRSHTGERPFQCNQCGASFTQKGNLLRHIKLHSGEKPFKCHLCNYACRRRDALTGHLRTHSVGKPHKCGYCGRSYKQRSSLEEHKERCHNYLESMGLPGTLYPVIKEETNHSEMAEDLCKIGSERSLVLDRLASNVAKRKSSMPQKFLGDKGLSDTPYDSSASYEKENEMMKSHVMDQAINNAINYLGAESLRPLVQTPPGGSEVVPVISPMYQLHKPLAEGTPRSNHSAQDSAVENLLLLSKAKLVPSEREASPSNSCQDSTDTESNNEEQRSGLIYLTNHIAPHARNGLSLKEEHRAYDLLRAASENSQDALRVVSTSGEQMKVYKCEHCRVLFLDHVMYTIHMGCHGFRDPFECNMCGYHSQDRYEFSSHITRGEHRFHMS

Row | Structure (SMILES) | inhibition of IKZF1 HTRF signal [1] | relative growth in counter assay (HEK293FT dCK*-only) | relative growth recovery (HEK293FT dCK*-IKZF1)
1 | Cc1cccc(C)c1NC(=O)C(C)N (stereo unspecified) [Tocainide] | 20.5% | -12.9% | -3.04%
2 | O=C(NC(NC(=S)Nc1ccc(F)c([N+](=O)[O-])c1)C(Cl)(Cl)Cl)C(c1ccccc1)c1ccccc1 (stereo unspecified) | -19.4% | -20.4% | -10.6%
3 | O=c1c(O)c(-c2cc(O)c(O)c(O)c2)oc2cc(O)cc(O)c12 [Myricetin (Cannabiscetin)] | 18.8% | -1.64% | -0.905%
4 | C/C(=C\c1csc(C)n1)[C@@H]1C[C@@H]2O[C@]2(C)CCC[C@H](C)[C@H](O)[C@@H](C)C(=O)C(C)(C)[C@@H](O)CC(=O)N1 [Ixabepilone] | -13.2% | -33.8% | -10.8%
5 | Clc1ccc(C(Cn2ccnc2)OCc2ccc(Sc3ccccc3)cc2)c(Cl)c1 (stereo unspecified) [Fenticonazole nitrate] | -51.2% | -4.73% | 0.87%
6 | CC1(C)Oc2ccc(C#N)cc2[C@H](N(Cc2ncc[nH]2)c2ccc(Cl)cc2)[C@H]1O | -30.7% | -4.85% | 1.01%
7 | Cc1cc(Nc2ncc(Cl)c(Nc3ccccc3S(=O)(=O)C(C)C)n2)c(OC(C)C)cc1C1CCN(CCOCCOCCNC(=O)CNc2cccc3c2C(=O)N(C2CCC(=O)NC2=O)C3=O)CC1 (stereo unspecified) | 66.9% | 9.17% | 62.7%
8 | CC(=O)Oc1ccccc1C(=O)Nc1ncc([N+](=O)[O-])s1 | 22.3% | -5.9% | 0.37%
9 | Nc1ncc(Cc2ccc(Br)cc2)s1 | -28.6% | -1.27% | -1.02%
10 | C[n+]1c2cc(N)ccc2cc2ccc(N)cc21 | 69.3% | -34.9% | -15%
11 | CC[C@H](CO)Nc1nc(NCc2ccc(-c3ccccn3)cc2)c2ncn(C(C)C)c2n1 | 8.26% | -34.5% | -12.2%
12 | C=CC(=O)c1ccc2ccccc2c1 [JAK3-inhibitor-V] | -28.5% | -15.1% | 0.695%
13 | OCCN1CCN(CCCN2c3ccccc3Sc3ccc(C(F)(F)F)cc32)CC1 | -11.9% | 12% | 3.6%
14 | C1CCC(N/C(=N/C23CC4CC(CC(C4)C2)C3)N2CCOCC2)CC1 | -35.4% | 13% | 1.62%
15 | O=C(Nc1nc(-c2cc(Cl)cs2)c(N2CCN(C3CCCCC3)CC2)s1)c1cnc(N2CCC(C(=O)O)CC2)c(Cl)c1 [Avatrombopag] | -35.6% | -3.51% | 1.31%
16 | S=C(NCc1ccc2c(c1)OCO2)N1CCN(c2ncnc3c2oc2ccccc23)CC1 [Amuvatinib (MP-470)] | -37.4% | -17.4% | -0.14%
17 | CC(CCc1ccc(O)cc1)NCCc1ccc(O)c(O)c1 (stereo unspecified) [Dobutamine HCl] | 18.6% | -5.22% | -1.12%
18 | Clc1ccc(CSC(Cn2ccnc2)c2ccc(Cl)cc2Cl)cc1 (stereo unspecified) [Sulconazole Nitrate] | -32.3% | -8.02% | -2.21%
19 | O=c1n(CC2CO2)c(=O)n(CC2CO2)c(=O)n1CC1CO1 (stereo unspecified) [Triglycidyl isocyanurate] | 30.6% | -31.7% | -10.8%

Row | Structure (SMILES) | inhibition of IKZF1 HTRF signal [1] | relative growth in counter assay (HEK293FT dCK*-only) | relative growth recovery (HEK293FT dCK*-IKZF1)
20 | Nc1c2ccccc2nc2ccccc12 | 58.6% | -34.8% | -14%
21 | CC[C@@]1(O)C(=O)OCc2c1cc1n(c2=O)Cc2cc3c(CN(C)C)c(O)ccc3nc2-1 [Topotecan HCl] | 54.2% | -34.6% | -13.3%
22 | CCCCC(F)(F)C(=O)CC[C@H]1[C@H](O)CC(=O)[C@@H]1CCCCCCC(=O)O [Lubiprostone] | -43.7% | -3.38% | -1.27%
23 | CN(C)CCOC1=Cc2ccccc2Sc2ccc(Cl)cc21 [zotepine] | -37.7% | 2.78% | -1.67%
24 | COc1nccnc1NS(=O)(=O)c1ccc(N)cc1 [sulfametopyrazine] | 6.66% | -7.5% | -1.09%
25 | CC(=NNc1nnc2c(n1)[nH]c1c(C)cccc12)c1ccccn1 | 40.7% | -31.6% | -12.7%
26 | CC(=O)Oc1ccccc1C(=O)Nc1ncc([N+](=O)[O-])s1 [Nitazoxanide] | 18.8% | -4.25% | 1.91%
27 | CC(=O)N(O)[C@@H]1c2cc(C#N)ccc2OC(C)(C)[C@H]1O | 13.4% | -4.7% | -2.73%
28 | CCCCC(CC)COc1ccc(-c2nc(-c3ccc(OC)cc3)nc(-c3ccc(OCC(CC)CCCC)cc3O)n2)c(O)c1 (stereo unspecified) | -35.1% | 12.9% | 1.75%
29 | O=C2[C@]([C@]3=CC(Cl)=CC=C3OC)(F)C1=CC=C(C(F)(F)F)C=C1N2 [flindokalner] | -26.1% | -5.3% | -1.65%
30 | COc1cnc(NS(=O)(=O)c2ccc(N)cc2)nc1 | -36.1% | -10.1% | -3.84%
31 | COC(=O)Nc1ccc(-c2nc(N3CCOCC3)c3cnn(C4CCN(C(=O)OC)CC4)c3n2)cc1 | 8.25% | -9.33% | -2.33%
32 | COc1ccc(CN2CCN(C(c3ccc(F)cc3)c3ccc(F)cc3)CC2)c(OC)c1OC | -50.6% | 1.19% | 0.625%
33 | CCn1c(=O)[nH]c2ccccc21 | -34.6% | -8.57% | 0.15%
34 | CO[C@H]1/C=C/O[C@@]2(C)Oc3c(C)c(O)c4c(O)c(c(C=NN5CCN(C)CC5)c(O)c4c3C2=O)NC(=O)C(C)=CC=CC(C)[C@@H](O)[C@@H](C)[C@H](O)[C@H](C)[C@@H](OC(C)=O)[C@H]1C (stereo partly specified) [Rifampin (Rifampicin)] | -102% | -0.8% | -2.73%
35 | CSCC[C@H](N)C(=O)O [L-methionine] | -9.26% | -0.43% | 1.19%
36 | CN(C)CCC=C1c2ccccc2CCc2ccccc21 | 8.98% | -1.73% | 0.57%
37 | CCOC(=O)CC(=O)N1CCSC1COc1ccccc1OC (stereo unspecified) [Moguisteine] | -1.23% | 6.33% | -0.775%
38 | O=C(Nc1cc(C(F)(F)F)ccc1O)Nc1cc(C(F)(F)F)ccc1O | -27.7% | -5.68% | -1.77%

Row | Structure (SMILES) | inhibition of IKZF1 HTRF signal [1] | relative growth in counter assay (HEK293FT dCK*-only) | relative growth recovery (HEK293FT dCK*-IKZF1)
39 | CNC[C@H](O)c1ccc(O)c(O)c1 | -26.9% | -15.6% | -7%
40 | C[C@@H]1CC(=O)NN=C1c1ccc(NN=C(C#N)C#N)cc1 | -27.1% | 11.2% | -2.62%
41 | CO[C@H]1/C=C/O[C@@]2(C)Oc3c(C)c(O)c4c(O)c(cc(O)c4c3C2=O)NC(=O)/C(C)=C\C=C\[C@H](C)[C@H](O)[C@@H](C)[C@@H](O)[C@@H](C)[C@H](OC(C)=O)[C@@H]1C [Rifamycin SV Sodium] | -36.7% | 2.23% | 0.23%
42 | CN(Cc1cnc2nc(N)nc(N)c2n1)c1ccc(C(=O)N[C@@H](CCC(=O)O)C(=O)O)cc1 | -18.9% | -31.2% | -10.1%
43 | Oc1c(Cl)cc(Cl)c(Cl)c1Cc1c(O)c(Cl)cc(Cl)c1Cl [Hexachlorophene] | -78.9% | 0.51% | -1.27%
44 | CN1CCCCC1CCN1c2ccccc2Sc2ccc(S(C)=O)cc21 (stereo unspecified) [mesoridazine besylate] | -49.8% | 10.8% | -0.555%
45 | CCOC(=O)C1=C[C@]2(CC)CCCN3CCc4c(n1c1ccccc41)[C@@H]32 | -26.3% | -0.08% | 3.4%
46 | CC[C@@]1(O)C(=O)OCc2c1cc1n(c2=O)Cc2cc3cc(O)ccc3nc2-1 [10-Hydroxycamptothecin] | 38.4% | -34% | -13.2%
47 | CCCCCCCCCCCCC[N+](C)(C)Cc1ccccc1 | 7.81% | -14.8% | -5.53%
48 | O=c1c(O)c(-c2ccc(O)c(O)c2)oc2cc(O)ccc12 [Fisetin (Fustel)] | 11.3% | -3.66% | -3.06%
49 | Clc1ccc(COC(Cn2ccnc2)c2ccc(Cl)cc2Cl)c(Cl)c1 (stereo unspecified) | -32.3% | -7.63% | -6.23%
50 | C=CCc1ccc(O)c(-c2cc(CC=C)ccc2O)c1 [Magnolol] | -27.1% | -9.5% | 2.08%
51 | C=C1CCC2[C@](C)(CO)[C@H](O)CC[C@@]2(C)[C@@H]1C/C=C1/C(=O)OC[C@H]1O (stereo partly specified) [Andrographolide] | 0.47% | -20.8% | -5.34%
52 | CN(CC3)C[C@@H](O)[C@H]3[C@]1=C(OC(C4=CC=CC=C4Cl)=CC2=O)C2=C(O)C=C1O [alvocidib] | -30.5% | -35.2% | -12.5%
53 | C[C@@H]1CC2C3CCC4=CC(=O)C=C[C@]4(C)[C@@]3(F)[C@@H](O)C[C@]2(C)[C@H]1C(=O)CO (stereo partly specified) | 19.4% | -5.74% | -0.19%
54 | NS(=O)(=O)c1ccc(S(=O)(=O)Nc2cccc3c(Cl)c[nH]c23)cc1 [Indisulam] | -6.45% | -24.4% | -3.02%
55 | CCN(CC)c1ccc(C(=C2C=CC(=[N+](CC)CC)C=C2)c2ccccc2)cc1 [Brilliant Green] | 79.8% | -35% | -14.4%
56 | CN(C)C(=O)C(CCN1CCC(O)(c2ccc(Cl)cc2)CC1)(c1ccccc1)c1ccccc1 [Loperamide HCl] | 3.48% | -7.07% | -1.04%
57 | CO[C@H]1/C=C/O[C@@]2(C)Oc3c(C)c(O)c4c(O)c(c(/C=N/N5CCN(C)CC5)c(O)c4c3C2=O)NC(=O)/C(C)=C\C=C\[C@H](C)[C@H](O)[C@@H](C)[C@@H](O)[C@@H](C)[C@H](OC(C)=O)[C@@H]1C | 33.6% | 12.9% | -2.5%
